Source: PubChem BioAssay (NCI)
This is part of a sample that, as a whole, favours compounds with a hit. Of some 79,000 tested, about 15% had one in any assay. Activity calls are given as the source filed them. Rule as the data show it: active = growth inhibition above about 70%; inactive = the rest.

What was measured:
[1] = NCI Yeast Anticancer Drug Screen. Data for the rad50 strain (AID 155);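 also: 0% = growth of vehicle-only cultures of the same strain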; conditions: S. cerevisiae rad50 strain growth inhibition; at 50.0 µM; hits give high values
Procedure, shortened: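 Cells are treated with compound, grown, and their growth is then scored against vehicle-only cultures of the same repair-deficient yeast strain.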

[2] = NCI Yeast Anticancer Drug Screen. Data for the mec2-1 strain (AID 157); conditions: S. cerevisiae mec2-1 strain, at 50.0 µM, hits give high values
Procedure, shortened: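 Cells of the genetically defined mec2-1 yeast strain are incubated with test compound. Inhibition of growth is calculated against vehicle-treated controls.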

[3] = NCI Yeast Anticancer Drug Screen. Data for the sgs1 mgt1 strain (AID 161);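 also: 0% = growth of cultures given vehicle only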; conditions: S. cerevisiae sgs1 mgt1 strain, at 50.0 µM, hits give high values
Procedure, shortened: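 Mutant yeast exposed to compound; growth scored against vehicle-only wells.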

[4] = NCI Yeast Anticancer Drug Screen. Data for the cln2 rad14 strain (AID 165);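 also: 0% = growth equal to vehicle treated cultures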; conditions: S. cerevisiae cln2 rad14 strain, at 50.0 µM, hits give high values
Procedure, shortened: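 The screen exposed genetically defined yeast (cln2 rad14) to test compounds and scored growth inhibition relative to vehicle-treated controls.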

[5] = NCI Yeast Anticancer Drug Screen. Data for the bub3 strain (AID 167); conditions: S. cerevisiae bub3 mutant strain, at 50.0 µM, hits give high values
Procedure, shortened: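 Part of a panel of yeast mutants defective in DNA damage repair or cell cycle regulation. Each strain is grown with compound, and inhibition is calculated relative to solvent-treated cultures.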

[6] = NCI Yeast Anticancer Drug Screen. Data for the mlh1 rad18 strain (AID 175); conditions: S. cerevisiae mlh1 rad18 strain growth inhibition; at 50.0 µM; hits give high values
Procedure, shortened: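 Compound-treated yeast growth, normalised to vehicle controls. Strain bears defined DNA repair mutations.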

Measured: growth inhibition

COC(=O)C1C(C(=O)OC)C2N(c3ccccc3)C=NN2C1C(=O)c1ccccc1 (stereo unspecified)
inactive: [1] -62.2% | [2] -10.2% | [3] -16% | [4] -3.65% | [5] 5.05% | [6] -4.65%

COc1ccc2c(c1)OC[C@@H]1c3cc(NC(=O)c4ccccc4)c(OC)cc3N(S(=O)(=O)c3ccccc3)[C@H]21
inactive: [1] -22.8% | [2] -6.4% | [3] -18.1% | [4] -3.3% | [5] 2.25% | [6] -2.25%

Nc1ccc(OCC(O)N2C(=O)c3ccccc3C2=O)cc1 (stereo unspecified)
inactive: [1] -46.2% | [2] -39.5% | [3] -32.9% | [4] 14.4% | [5] 29.9% | [6] -17.9%

CCOC(=O)C1(C(=O)OCC)C(C#N)(C#N)C1(C#N)C#N
inactive: [1] -0.8% | [2] 1.75% | [3] -7.2% | [4] -7.3% | [5] -1.65% | [6] -11.3%

COc1ccc(-c2nnc(N)o2)cc1OC
inactive: [1] -34% | [2] -10.3% | [3] -16.1% | [4] 6.35% | [5] -13.9% | [6] -24.9%

CCC(C)C(C)/C(C)=N/Nc1ccc([N+](=O)[O-])cc1[N+](=O)[O-] (stereo unspecified)
inactive: [1] 13.7% | [2] -10% | [3] 0.25% | [4] -34.9% | [5] 6.6% | [6] -26.4%

CCCCC1(CCBr)C(=O)NC(=Nc2ccccc2)NC1=O (stereo unspecified)
inactive: [1] 1.85% | [2] -5.35% | [3] 10.3% | [4] -41.8% | [5] 2.95% | [6] -13.9%

ClC(Cl)=C(Cl)C1(Cl)CC1COCc1ccccc1 (stereo unspecified)
inactive: [1] 45.5% | [2] -10.1% | [3] -4.05% | [4] 17.9% | [5] -7.85% | [6] -3%

O=C1OC(c2ccccc2)=N/C1=C\c1cccc(F)c1
inactive: [1] -18.4% | [2] -18.2% | [3] -23.1% | [4] -6.95% | [5] -16.1% | [6] 6.25%

CCOC(=O)C(CC)C1=CCCCC1 (stereo unspecified)
inactive: [1] -21% | [2] -48.7% | [3] -11.2% | [4] 12.3% | [5] -11.2% | [6] -8.55%

CCN(CC)CCC(CN(C)C)C(C)O (stereo unspecified)
inactive: [1] -4.05% | [2] 4.05% | [3] 13.1% | [4] -17.4% | [5] -1.4% | [6] 8.75%

COc1ccc(OC)c(C2SCC(=O)N2c2nncs2)c1 (stereo unspecified)
inactive: [1] -19.8% | [2] 6% | [3] 15.2% | [4] -17.6% | [5] -8.7% | [6] 2.2%

O=c1nc(/C=C/c2ccccc2Cl)cc2n1CCN2CCO
inactive: [1] -17.4% | [2] -10.7% | [3] -4.2% | [4] 4.1% | [5] -3.1% | [6] -10.2%

Cc1c(O)cc(O)c(C=O)c1C
inactive: [1] 6.05% | [2] -4.2% | [3] 16.1% | [4] 4.5% | [5] -2.45% | [6] 3.1%

Cc1c(NC(=O)Nc2c(Cl)cccc2Cl)c(=O)n(-c2ccccc2)n1C
inactive: [1] -42.8% | [2] -36.3% | [3] -15.5% | [4] -10.2% | [5] -29.9% | [6] -39.9%

CN=C(N)NC
inactive: [1] -0.1% | [2] 2.45% | [3] 15.1% | [4] 24.1% | [5] 8.55% | [6] 20.1%

Nc1ccccc1CCO
inactive: [1] 14.5% | [2] -6.75% | [3] 30.9% | [4] 13.2% | [5] -5.8% | [6] 19.5%

Cc1nc2cccc3ccc4cc5ccccc5c1c4c32
inactive: [1] 69.6% | [2] 12.7% | [3] 16.1% | [4] 7.3% | [5] 25.9% | [6] 14.9%

Nc1nnc(-c2ccccc2)s1
inactive: [1] -11.8% | [2] 5.95% | [3] 2.2% | [4] 13.8% | [5] 5.85% | [6] 5.05%

c1ccc(COC2COC(OCc3ccccc3)C(OCc3ccccc3)C2OCc2ccccc2)cc1 (stereo unspecified)
inactive: [1] 1.05% | [2] -3.45% | [3] 3.4% | [4] -36.4% | [5] 12.4% | [6] -3.3%

CN(C)c1ccc(C=C2C(=O)OC(C)(C)OC2=O)cc1Br
inactive: [1] 1.55% | [2] -13.8% | [3] -4.1% | [4] 32% | [5] -17.6% | [6] 10.7%

COc1cc(Cl)ccc1NC(=O)Oc1ccc(-c2ccccc2)cc1Cl
active: [2] 99.5% | [3] 99.5% | [4] 99% | [5] 99.2% | [6] 99.4%
inactive: [1] 65.8%

Cc1cc(C)[n+](C)c(/C=C/c2cccc([N+](=O)[O-])c2)n1
inactive: [1] 6.55% | [2] -6.95% | [3] 4.85% | [4] 16.4% | [5] 3.4% | [6] 11.1%

COc1cc(CCCOC(=O)/C=C/c2ccc(O)c(O)c2)cc(O)c1O
inactive: [1] 19.1% | [2] -18.3% | [3] 1.05% | [4] -17.4% | [5] -0.8% | [6] -72.4%

O=C1NC(Cc2ccc(O)cc2)C(=O)N2CCCC12 (stereo unspecified)
inactive: [1] 1.25% | [2] -3% | [3] -34.6% | [4] 0.4% | [5] -18.2% | [6] -14.2%

Cn1ncc2c(=S)[nH]c(=S)[nH]c21
inactive: [1] 19.4% | [2] -9.25% | [3] 2.5% | [4] 7.85% | [5] 2.3% | [6] 1.85%

COc1ccc(C2c3cc4c(cc3OC(C)(OC)C2C)OCO4)c(OC)c1OC (stereo unspecified)
inactive: [1] -1.5% | [2] 5.8% | [3] -4.75% | [4] -19% | [5] -3.6% | [6] 22.1%

CCOC(=O)N1CCN(P(=O)(c2ccccc2)N2CCN(C(=O)OCC)CC2)CC1
inactive: [1] 7.35% | [2] -28.4% | [3] 1.85% | [4] -31.6% | [5] -0.75% | [6] 9.85%

O=C1CCC(c2ccccc2)C(O)(C(=O)O)C1 (stereo unspecified)
inactive: [1] 6.45% | [2] -8.1% | [3] -13.9% | [4] -5.1% | [5] -14.3% | [6] -24.9%

O=C(O)c1onc2ccccc12
inactive: [1] -17.9% | [2] -15.1% | [3] -35.2% | [4] -7.7% | [5] -5.15% | [6] -29.8%

O=C(O)/C=C/c1ccc(OCc2ccccc2)c(OCc2ccccc2)c1
inactive: [1] 0.7% | [2] -11.7% | [3] 7.15% | [4] -10.9% | [5] -8.85% | [6] -6.9%

O=C(O)c1[nH]ncc1[N+](=O)[O-]
inactive: [1] 24.1% | [2] -4.85% | [3] -5.05% | [4] 11.3% | [5] 11% | [6] 2.8%

CN(C)CCCNC(=O)/C=C\C(=O)O
inactive: [1] 5.8% | [2] 3.9% | [3] 0.15% | [4] -4.9% | [5] 2.6% | [6] -6.15%

COc1ccc(N2C(=O)[C@@H](N=[N+]=[N-])[C@@H]2[C@H]2COC(C)(C)O2)cc1
inactive: [1] 1.95% | [2] -14.3% | [3] 1.3% | [4] 5% | [5] 3.35% | [6] 9%

COc1cc(C2(C)OC(=O)c3ccccc32)c(OC)c2ccccc12 (stereo unspecified)
inactive: [1] 27.9% | [2] 2.3% | [3] 30.4% | [4] 31.3% | [5] 30.9% | [6] 14.2%

O=C(COc1ccc(Cl)cc1)Nc1cccc([N+](=O)[O-])c1
inactive: [1] 2.55% | [2] 17.1% | [3] 2.45% | [4] -5.7% | [5] 18.9% | [6] 6.7%

O/N=C/C(=Nc1cccc2ccccc12)NO
inactive: [1] -11.1% | [2] -12.8% | [3] -12.1% | [4] -10.3% | [5] -5.7% | [6] 13.9%

CCNCC1COc2ccccc2O1 (stereo unspecified)
inactive: [1] -0.3% | [2] 3% | [3] -7% | [4] -15.8% | [5] -4.8% | [6] -1%

CCOC(=O)c1ccc(NC(=O)Oc2ccc(C=O)cc2OC)cc1
inactive: [1] 5.7% | [2] 5.3% | [3] 7.85% | [4] 11% | [5] 20.1% | [6] 7.2%

N[C@@H]1CCCC[C@H]1O
inactive: [1] -0.35% | [2] -5.5% | [3] -8.7% | [4] -24.9% | [5] -5.9% | [6] -16.1%

CN(C)/N=N/c1nc2c(c(=O)n(C)c(=O)n2C)n1CC(O)CO (stereo unspecified)
inactive: [1] 11.4% | [2] 29% | [3] 22.1% | [4] -2.85% | [5] 2% | [6] 27.1%
